Source: PubChem BioAssay AID1159580 (chemical genetic matrix, 2015)
Where “and” joins values, the source holds several entries; their conditions need not be identical. Equal values may be shown once. Out of some 5,500 compounds screened, about 2,000 (36%) were called active. Inconclusive results (about 18%) are left out. Rule as the data show it: active = normalized growth mostly below about 0.91 (no sharp cut-off); inconclusive = no clear call, values can overlap the other calls; inactive = mostly above about 0.92. The list shows a part of the results.

Assay: chemical genetic growth profiling, strain panel (AID 1159580);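 also: tested at 20 µM; growth read once vehicle control cultures reached saturation at 30 °C; 1 = growth at the plate median or of vehicle wells; lower values mean less growth of the strain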
Settings: S. cerevisiae deletion strains, growth OD
[1] = locus YGR229C, strain SMI1, hits give low values
[2] = locus YMR307W, strain GAS1, hits give low values
[3] = locus YNL153C, strain GIM3, hits give low values
[4] = locus YPL055C, strain LGE1, hits give low values
[5] = locus YPL241C, strain CIN2, hits give low values

Measured: normalized growth

O=C(Nc1ccccc1)c1ccccc1O
active: locus YBR021W, strain FUR4, hits give low values 1.18 [resistant] | locus YKR001C, strain vps1, hits give low values 0.897 | locus YLR113W, strain HOG1, hits give low values 0.791 | locus YOR184W, strain ser1, hits give low values 0.861
inactive: locus YBR229C, strain ROT2, hits give low values 1.01 | locus YCL029C, strain bik1, hits give low values 0.953 | locus YDL035C, strain GPR1, hits give low values 0.954 | locus YDL074C, strain BRE1, hits give low values 0.904 | locus YDL101C, strain DUN1, hits give low values 0.956 | locus YDL185W, strain tfp1, hits give low values 0.927 | locus YDL192W, strain arf1, hits give low values 0.941 | locus YDR101C, strain arx1, hits give low values 0.953 | locus YDR162C, strain NBP2, hits give low values 0.963 | locus YDR318W, strain mcm21, hits give low values 0.981 | locus YDR388W, hits give low values 0.988 | locus YDR502C, strain sam2, hits give low values 0.939 | locus YEL061C, strain CIN8, hits give low values 0.995 | locus YER110C, hits give low values 0.962 | locus YER155C, strain BEM2, hits give low values 0.98 | locus YER167W, strain BCK2, hits give low values 0.982 | locus YGL078C, strain dbp3, hits give low values 0.943 | locus YGL086W, strain mad1, hits give low values 0.966 | locus YGL248W, strain PDE1, hits give low values 0.981 | locus YGR078C, strain PAC10, hits give low values 0.94 | locus YGR135W, strain pre9, hits give low values 0.944 | [1] 0.909 | locus YGR252W, strain gcn5, hits give low values 0.847 | locus YHR030C, strain SLT2, hits give low values 0.992 and 0.935 | locus YHR079C, strain IRE1 (second series), hits give low values 0.979 | locus YHR079C, strain IRE1, hits give low values 0.921 | locus YHR094C, strain hxt1, hits give low values 0.989 | locus YHR129C, strain ARP1, hits give low values 0.991 | locus YHR200W, strain rpn10, hits give low values 0.963 | locus YIL066C, strain RNR3, hits give low values 0.986 | locus YIL073C, strain SPO22, hits give low values 0.874 | locus YIL125W, strain kgd1, hits give low values 0.984 | locus YIR030C, strain dcg1, hits give low values 0.976 | locus YJL095W, strain BCK1, hits give low values 0.929 and 0.932 | locus YJL134W, strain LCB3, hits give low values 0.987 | locus YJL168C, strain set2, hits give low values 0.992 | locus YJL187C, strain SWE1 (second series), hits give low values 0.941 | locus YJR043C, strain POL32, hits give low values 0.924 | locus YJR066W, strain TOR1, hits give low values 0.901 | locus YKL009W, strain mrt4, hits give low values 0.891 | locus YKL068W, hits give low values 0.964 | locus YKL085W, strain MDH1 (second series), hits give low values 0.98 | locus YKL085W, strain MDH1, hits give low values 0.98 | locus YLR039C, strain RIC1, hits give low values 0.949 | locus YLR058C, strain SHM2, hits give low values 0.99 | locus YLR102C, strain apc9, hits give low values 0.976 | locus YLR262C, strain YPT6, hits give low values 0.945 | locus YLR268W, strain sec22, hits give low values 0.916 | locus YLR330W, strain CHS5, hits give low values 0.983 | locus YLR342W, strain FKS1 (second series), hits give low values 0.968 | locus YLR371W, strain rom2, hits give low values 0.964 | locus YLR418C, strain cdc73, hits give low values 0.934 | locus YML016C, strain PPZ1, hits give low values 1 | locus YML032C, strain rad52, hits give low values 0.98 | locus YML124C, strain tub3, hits give low values 0.988 | locus YMR078C, strain ctf18, hits give low values 0.956 | locus YMR223W, strain ubp8, hits give low values 0.941 | [2] 0.986 | locus YNL067W, strain RPL9B, hits give low values 0.9 | [3] 0.94 | locus YNL183C, strain NPR1, hits give low values 0.885 | locus YNL233W, strain BNI4, hits give low values 0.945 | locus YNL250W, strain rad50, hits give low values 0.952 | locus YNL271C, strain bni1, hits give low values 0.959 | locus YNL298W, strain CLA4, hits give low values 0.971 | locus YNL307C, strain MCK1, hits give low values 0.974 | locus YNR052C, strain pop2, hits give low values 0.978 | locus YOL012C, strain htz1 1.23 | locus YOL147C, strain pex11, hits give low values 0.987 | locus YOR061W, strain CKA2, hits give low values 0.997 | locus YOR069W, strain VPS5, hits give low values 0.995 | locus YOR136W, strain idh2, hits give low values 0.983 | locus YOR144C, strain elg1, hits give low values 0.994 | locus YOR231W, strain MKK1, hits give low values 0.929 | locus YOR316C, strain cot1, hits give low values 0.989 | [4] 0.921 | [5] 0.994 | locus YPL256C, strain CLN2, hits give low values 0.901 | locus YPR119W, strain clb2, hits give low values 0.98 | locus YPR141C, strain kar3, hits give low values 0.969 | locus YPR163C, strain tif3, hits give low values 0.982 | locus YPR167C, strain met16, hits give low values 0.966 | strain wtn01, hits give low values 0.907

CCCn1c(=O)c2[nH]c(-c3ccc(OCC(=O)Nc4ccc(C#N)cc4)cc3)nc2n(CCC)c1=O
inactive: locus YAL040C, strain CLN3, hits give low values 0.979 | locus YCL061C, strain MRC1 (second series), hits give low values 0.998 | locus YDR363W, strain ESC2, hits give low values 1.02 | locus YER002W, strain NOP16, hits give low values 1 | [1] 0.995 | locus YMR263W, strain SAP30, hits give low values 0.982 | [2] 1.02 | [3] 1.01 | locus YNL175C, strain NOP13, hits give low values 0.994 | locus YNL197C, strain WHI3, hits give low values 0.978 | locus YNL224C, strain SQS1, hits give low values 0.992 | locus YOR083W, strain WHI5 (second series), hits give low values 0.992 | [4] 0.998 | [5] 0.973
